Results on 102 compounds are retold here after PubChem BioAssay AID1566 (Sanford-Burnham Center for Chemical Genomics, 2009).

In all, about 290,000 compounds went through this assay and about 1,800 (0.62%) were called active. No stated cut-off is given here; in the data, active means inhibition above about 50%; inactive means the rest. For the sample, actives were picked, then their nearest neighbours and some compounds at random.

The test in a line: NOD2 signaling inhibitors, cell-based, luminescence, uHTS, HEK293 (AID 1566). The note with it: HEK293 NOD2/NF-kB luciferase reporter, at 4 µM, hits give high values.
`CCC(C)(C)c1ccc(OCCCC[n+]2ccc(C)cc2)c(C(C)(C)CC)c1`: the inhibition is 29.7% (inactive).

`Nc1nonc1C(=O)N/N=C/c1ccc(-c2cccc([N+](=O)[O-])c2)o1`: the inhibition was 19.7% (inactive).

Regarding `CCC(=O)N1CCN(c2ccc(NC(=S)NC(=O)COc3ccccc3)cc2)CC1`, the inhibition is 8.2% (inactive).

With `C=CCn1c(SCC(=O)Nc2ccc(-c3nc4ccc(C)cc4s3)cc2)nnc1-c1ccccc1`, the inhibition is -69.8% (inactive).

Turning to `Cc1csc2c(N3CCN(C(=O)Nc4ccccc4)CC3)ncnc12`, the inhibition was 34.1% (inactive).

For `O=C(CC(Nc1ccccc1Cl)C(=O)O)c1ccccc1` (configuration not stated), the inhibition is -21.4% (inactive).

On to `COc1ccc(C)cc1NC(=O)CC(O)(C(F)(F)F)C(F)(F)F`, for which the inhibition is 1.2% (inactive).

On to `Cc1ccc(NC(=O)N(Cc2ccco2)Cc2cc3cc(C)cc(C)c3nc2Cl)cc1`, for which the inhibition was -17.3% (inactive).

For `O=C(O)c1ccccc1C(=O)Nc1ccc(Oc2cccc3ccccc23)cc1`, the inhibition is 61.3% (active).

Take `COc1ccc(-c2nc3ccccc3s2)cc1`: the inhibition was -217% (inactive).

In the case of `COc1ccc(-n2c3c(cc(C(=O)NCc4ccco4)c2=O)C(=O)CC(C)(C)C3)cc1`, the inhibition was 10.7% (inactive).

Take `CCCN1C=CC(=C2C(=O)c3ccccc3C2=O)C=C1`: the inhibition is 83.7% (active).

For `CCCCCCn1ccc(=N)cc1`, the inhibition was 40.3% (inactive).

In the case of `Cc1csc(SCc2nnc(-c3ccc(Cl)cc3)o2)n1`, the inhibition was -134% (inactive).

`COC(=O)N1C(=O)[C@](c2ccsc2)(C(C)C)N1C(=O)OC`: the inhibition is 32.8% (inactive).

`Cc1ccc(-c2cc(C(F)F)nc(N3CCOCC3)n2)cc1`: the inhibition was 15.5% (inactive).

Take `O=C1c2cc(F)ccc2-n2c1nc1ccccc1c2=O`: the inhibition was 63.4% (active).

With `N#Cc1c(NCCN)nc(-c2ccccc2)c2c1CCCC2`, the inhibition is 10.4% (inactive).

For the compound `O=C(/C=C/Nc1ccccc1Br)c1ccccn1`, the inhibition is 60% (active).

For `CC1CCCN(c2ccc3nc4ccccc4c(=O)n3n2)C1` (configuration not stated), the inhibition is 4.1% (inactive).

For `COc1cccc(-c2cc(C(F)(F)F)n3ncc(C(=O)N4CCc5ccccc5C4)c3n2)c1`, the inhibition was 17.4% (inactive).

For `CCc1nc2ccccc2n1CC(O)COCC1CC=CCC1` (configuration not stated), the inhibition was -7.7% (inactive).

`Cc1ccc(-n2c(C)cc(C(=O)COc3cccnc3[N+](=O)[O-])c2C)cc1`: the inhibition was 30.3% (inactive).

Consider `C=CCNC(=S)NNC(=O)COc1ccc2cc(Br)ccc2c1`, for which the inhibition was -39.9% (inactive).

Take `N#CC1=C(N)Oc2n[nH]c(-c3cccnc3)c2C1c1cc(F)ccc1F` (configuration not stated): the inhibition is -1.5% (inactive).

In the case of `O=C(O)CC(NC(=O)c1cccc([N+](=O)[O-])c1)c1ccc2c(c1)OCO2` (configuration not stated), the inhibition was 14.8% (inactive).

As to `COc1ccc(CCNc2oc(COc3ccc(F)cc3)nc2C#N)cc1`, the inhibition is -49.7% (inactive).

As for `COC(=O)c1ccc(CC(=O)c2ccc(O)cc2O)o1`, the inhibition is 43.8% (inactive).

For `COc1ccc(Br)cc1/C=N/NC(=O)c1ccc(COc2ccc3c(c2)CCC3)o1`, the inhibition was -48.8% (inactive).

As to `COC(=O)c1ccc2nc(NC(=O)CSCC(=O)OCC(=O)c3ccccc3)sc2c1`, the inhibition is -10.5% (inactive).

In the case of `COc1ccc(CCNC(=O)C2CCN(S(=O)(=O)c3ccc(-n4cnnn4)cc3)CC2)cc1OC`, the inhibition was 6% (inactive).

As for `Cc1cccc(Oc2ccc(NC(=O)c3ccccc3C(=O)O)cc2)c1C`, the inhibition is 8.6% (inactive).

In the case of `Cc1[nH]c2ccc(C(=O)N3CCCCC3)cc2c1C`, the inhibition was -56% (inactive).

On to `COc1ccc([N+](=O)[O-])c(S(=O)(=O)c2ccc(Cl)cc2)n1`, for which the inhibition is 60.3% (active).

With `Cc1c(/C(O)=C2/C(=O)C(=O)N(CCN(C)C)C2c2ccc(C(C)C)cc2)cnn1-c1ccccc1` (configuration not stated), the inhibition was 28.4% (inactive).

For `O=C(Nc1ccc(N2CCCC2)cc1)c1cc(Br)ccc1Cl`, the inhibition is -11.7% (inactive).

On to `Cc1ncc(CO)c(/C=N/N=C/c2ccccc2O)c1O`, for which the inhibition was -28% (inactive).

Take `CCOCCCNC(=O)C(NC(=O)CNC(C)=O)c1ccc(C)cc1` (configuration not stated): the inhibition was 3.7% (inactive).

With `CCc1ccc(-c2nnn(CCC(=O)OC)n2)cc1`, the inhibition was 54.4% (active).

`O=C(O)CSc1cc(NS(=O)(=O)c2cccc([N+](=O)[O-])c2)c2ccccc2c1O`: the inhibition is 16.9% (inactive).

Consider `O=C(NC1=C(Nc2ccc(F)cc2)C(=O)c2ccccc2C1=O)c1ccc(Cl)cc1`, for which the inhibition was -10.9% (inactive).

In the case of `O=C(O)/C=C/c1ccc(OCc2cccc(F)c2)cc1`, the inhibition was -4.9% (inactive).

In the case of `CCOc1cc(/C=C2\SC(=O)N(CC(=O)Nc3ccccc3F)C2=O)cc([N+](=O)[O-])c1O`, the inhibition is 55.8% (active).

In the case of `Cc1cc(C=C2C(=O)CCCC2=O)c(C)n1-c1ccccc1`, the inhibition was 1.8% (inactive).

As for `COC(=O)CSc1nnc(CNC(=O)c2ccc(S(=O)(=O)N3CCCCC3)cc2)n1C`, the inhibition is 12.8% (inactive).

On to `Cc1c(/C(O)=C2/C(=O)C(=O)N(CCN3CCOCC3)C2c2ccccn2)cnn1-c1ccccc1` (configuration not stated), for which the inhibition is 56.8% (active).

In the case of `OCCN1CCN(CC(O)COc2ccc(C34CC5CC(CC(C5)C3)C4)cc2)CC1` (configuration not stated), the inhibition was 6% (inactive).

As to `O=C(COc1ccccc1)NN1C(=O)CSC1=S`, the inhibition is 3.5% (inactive).

With `COc1ccccc1Cn1c(=S)[nH]c2cc(C(=O)NCCN(C)C)ccc2c1=O`, the inhibition is 20.6% (inactive).

As to `Cc1cc(-n2c(C)cc(C(=O)CSc3ncnc4ccccc34)c2C)no1`, the inhibition was 52.3% (active).

In the case of `COc1ccccc1CNC(=O)N1CCN(c2ccccc2Cl)CC1`, the inhibition is 4% (inactive).

Take `CN(C)N1C(N)=C(C#N)C(c2ccc(F)cc2)C2=C1CC(C)(C)CC2=O` (configuration not stated): the inhibition was -11.2% (inactive).

For the compound `CN(C1=C(NC(=O)c2ccccc2)C(=O)c2ccccc2C1=O)C1CCS(=O)(=O)C1` (configuration not stated), the inhibition was -12.3% (inactive).

Consider `Cc1ccsc1/C=N/NC(=O)C1CC(=O)N(c2ccc(F)cc2)C1` (configuration not stated), for which the inhibition is 16.6% (inactive).

In the case of `CCCCCCCCNc1ncnc2ccccc12`, the inhibition was 55.7% (active).

In the case of `COc1cccc(CN2C(=O)C(C)N(C(=O)c3c(F)cccc3F)c3ccccc32)c1` (configuration not stated), the inhibition was 45.6% (inactive).

Regarding `COc1ccc(NC(=O)CSc2ncnc3c2sc2ccccc23)c(OC)c1`, the inhibition was -3.6% (inactive).

In the case of `CC(=O)CSc1nnc(Cc2ccc([N+](=O)[O-])cc2)o1`, the inhibition is 9.2% (inactive).

On to `CCCc1ccc(-c2cc(C(=O)Nc3ccc([N+](=O)[O-])cn3)c3ccccc3n2)cc1`, for which the inhibition is -29.8% (inactive).

For `CCOc1cc(/C=C2\C(=N)N3N=C(C)SC3=NC2=O)ccc1OCCOc1cccc(OC)c1`, the inhibition is 7.2% (inactive).

In the case of `O=c1c2ccccc2cnn1CCOc1cccc(Br)c1`, the inhibition is -63.9% (inactive).

As to `O=C(Nc1ccc(N2CCN(C(=O)c3ccccc3)CC2)cc1)c1ccc2c(c1)OCCO2`, the inhibition is 38.7% (inactive).

With `COC(=O)Cc1ccc(NC(=O)c2ccc(C(C)(C)C)cc2)cc1`, the inhibition is 70.7% (active).

For the compound `Cc1ccccc1-n1nnnc1SC1CCOC1=O` (configuration not stated), the inhibition is 5.6% (inactive).

Turning to `Cc1ccc(NC(=O)c2ccc3c(c2)OCCO3)cc1S(=O)(=O)Nc1cccc(Cl)c1`, the inhibition is 10.3% (inactive).

With `COc1ccc(/C(N)=N/OC(=O)c2cccc([N+](=O)[O-])c2C)cc1OC`, the inhibition is -8.3% (inactive).

With `Cc1ccc(S(=O)(=O)N/N=C\c2ccc([N+](=O)[O-])o2)cc1C`, the inhibition was 33.4% (inactive).

Take `COc1ccc(-n2ncc3c(N4CCC(C)CC4)ncnc32)cc1`: the inhibition is -97.6% (inactive).

With `COc1ccccc1CNC(=O)C1CC(c2c(Cl)cccc2Cl)=NO1` (configuration not stated), the inhibition was 8.6% (inactive).

`CNc1nnc(-c2cc3ccccc3oc2=O)s1`: the inhibition is -76.8% (inactive).

Turning to `OC1(c2cccnc2)CCN(Cc2nnnn2C2CCCCC2)CC1`, the inhibition is 19.2% (inactive).

In the case of `O=C(CCCCn1c(=O)c2ccccc2n(CC(=O)Nc2ccccc2)c1=O)NCc1ccco1`, the inhibition was 3.3% (inactive).

`CCCCn1c(-c2nn(C)c(C)c2Cl)n[nH]c1=S`: the inhibition was 19.7% (inactive).

As for `Cc1c(/C(O)=C2/C(=O)C(=O)N(CCN3CCOCC3)C2c2cccnc2)cnn1-c1ccccc1` (configuration not stated), the inhibition is 8.5% (inactive).

For the compound `COc1ccc(CC(NC(C)=O)C(=O)NC2CCN(C(=O)C3CCCCC3)CC2)cc1OC` (configuration not stated), the inhibition was 13.5% (inactive).

Take `CCc1noc(C)c1C(=O)OCC(=O)NC(=O)c1ccccc1`: the inhibition is 2.8% (inactive).

Take `Cc1cccc(SCC(=O)Nc2ccc3c(c2)OCCO3)c1`: the inhibition was -70.2% (inactive).

With `Cc1ccc(CN(CC(=O)NCCc2ccccc2)C(=O)CCCC(=O)Nc2cc(C)on2)cc1`, the inhibition is -8.6% (inactive).

Take `CCC(C)(C)C1CCC2(CC1)NC(=O)N(CC(=O)N(C)CC(=O)Nc1ccccc1C(F)(F)F)C2=O` (configuration not stated): the inhibition is 52.8% (active).

Take `CCOC(=O)c1ccc(Nc2nc(N3CCOCC3)nc(N3CCOCC3)n2)cc1`: the inhibition was -7.2% (inactive).

Regarding `CCOC(=O)c1c(-c2ccccc2)csc1NC(=O)CSc1nnnn1C`, the inhibition was 12.2% (inactive).

Consider `Cc1ccc(C)c(N2CCN(CC(=O)Nc3ccc([N+](=O)[O-])cc3C(=O)Nc3ccccc3F)CC2)c1`, for which the inhibition was -26.6% (inactive).

For the compound `Cc1ccccc1NC(=O)c1sc2nc(N3CCOCC3)c3c(c2c1N)CCCC3`, the inhibition is 23.1% (inactive).

In the case of `Cc1ccc(CNC(=O)c2ccc(NC(=O)C3=CSCCO3)cc2)cc1`, the inhibition is 8.2% (inactive).

For `Cc1ccc(C)c(Sc2ccc(NC(=O)CCl)cc2)c1`, the inhibition was -19.5% (inactive).

Take `C#Cc1ccc([C@@H]2C=C(C(=O)Nc3ccccc3)O[C@H](OCC)[C@H]2CCCO)cc1`: the inhibition is 11.4% (inactive).

Take `Cc1ccc(NC(=O)C2SC(=Nc3ccccc3)C(C(=O)Nc3ccc(Cl)cc3)=C2N)cc1` (configuration not stated): the inhibition was -14.9% (inactive).

Consider `O=C(CSc1ccc(-c2ccc(Cl)cc2)nn1)N1CCCc2ccccc21`, for which the inhibition was -10.9% (inactive).

Consider `CCCCCCCC(=O)NC(Nc1ccc(S(N)(=O)=O)cc1)C(Cl)(Cl)Cl` (configuration not stated), for which the inhibition is 22.9% (inactive).

Consider `COCCCN1C(=O)C(O)=C(C(=O)c2ccco2)C1c1cccc(Br)c1` (configuration not stated), for which the inhibition was 7.1% (inactive).

`COc1ccc(NC(=O)COC(=O)C2CC(=O)N(c3ccc(OC(C)C)cc3)C2)cc1` (configuration not stated): the inhibition is 6.7% (inactive).

In the case of `CN(C)C(=O)c1ccc2c3c(cccc13)CC2`, the inhibition is 17.8% (inactive).

For `Cc1ccc(S(=O)(=O)N2CCN3CCCC3C2)cc1` (configuration not stated), the inhibition was 17.2% (inactive).

Regarding `CC[n+]1c(/C=C/c2ccc(N(C)C)cc2)ccc2ccccc21`, the inhibition was 17.2% (inactive).

On to `COc1cccc(CNC(=O)C2CCC(=O)N(C3CC3)C2)c1OC` (configuration not stated), for which the inhibition was -2.5% (inactive).

`Cc1ccc2[nH]c3c(N4CCN(Cc5ccc6c(c5)OCO6)CC4)ncnc3c2c1`: the inhibition is 49.8% (inactive).

In the case of `COc1ccc(C(=O)NC(=S)Nc2ccc(N3CCOCC3)cc2)cc1Cl`, the inhibition is 13.8% (inactive).

Take `C[C@]12CCC3C(CC[C@H]4CC(O)CC[C@]34C)C1CC/C2=N/O` (some centres not stated): the inhibition was 26.5% (inactive).

On to `COc1ccc(C(=O)N2CCC(n3nccc3NC(=O)C3CC3)CC2)c(OC)c1OC`, for which the inhibition was 12.7% (inactive).

With `CN1CCN(CC(=O)Nc2ccccc2Oc2ccccc2)CC1`, the inhibition was 15.7% (inactive).

Regarding `O=C(N/N=C/c1ccc2c(c1)OCO2)c1ccc2c(c1)OCO2`, the inhibition was -137% (inactive).

For `CN(C)S(=O)(=O)c1cccc(NC(=O)c2ccncc2)c1`, the inhibition was 12.4% (inactive).
